Results on eight molecules are retold here after PubChem BioAssay (Tox21).

SMILES strings stand for the structures. Several values for one entry are separate records, joined by “and”; a condition that tells them apart may be missing. Identical values can stand only once. Records with an inconclusive call do not appear. A structure can be active in one record and inactive in another. Activity calls are given as the source filed them. Unless noted, calls follow the shape of the full dose curve.

Assay [1] is described as follows: Nuclear factor erythroid 2-related factor 2/antioxidant responsive element (Nrf2/ARE) small molecule agonists: qHTS cell viability counter screen in human keratinocytes (AID 1919968; active = well fitted cell-killing curve with a large enough effect in the repeat runs; also: nearly all actives have a fitted effect of over 55% in size). A digest of the protocol: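 Stably transfected HaCaT (KeratinoSens), 1,500/well. Test agents in DMSO were applied for 23 h, 37 C/5% CO2. CellTiter-Fluor was incubated 1 h before the fluorescence read.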
(In general: In qHTS, concentration-response curves come from the screen itself.)

Assay [2] in a line: Nuclear factor erythroid 2-related factor 2/antioxidant responsive element (Nrf2/ARE) small molecule agonists: luciferase reporter gene qHTS assay in human keratinocytes (AID 1919969; also: nearly all actives have a fitted effect of over 35% in size; also: potency is read from the fitted curve at half-maximal effect). (In general: Reporter assays use an easily measured gene product as a stand-in for the process of interest.)
Assay [3] has as its target Gonadotropin-releasing hormone receptor (Homo sapiens) (UniProt P30968). Nature of the assay: Human gonadotropin-releasing hormone receptor (GnRHR) small molecule agonists, calcium flux assay in GnRHR-HEK293 cells (AID 1920063). Also: nearly all actives have a fitted effect of over 35% in size. Also: potency is read from the fitted curve at half-maximal effect. A digest of the protocol:
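Stable human GnRHR HEK293 line. 18 h plating, then calcium dye for 1 h at 37 C. Agonist-mode compound addition from DMSO stocks; fluorescence monitored 3 min.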
In general terms: Calcium assays in cells follow changes in intracellular calcium, usually with a dye or a luminescent sensor.

Assay [4] in a line: G protein-coupled receptor (GPCR) small molecule agonists, calcium flux assay: HEK293 wild type cell line counter screen (AID 1920065). Also: potency is read from the fitted curve at half-maximal effect. In short, it runs like this: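 Following 18 h incubation at 37 C/5% CO2, plates got calcium dye for 1 h; compounds, ATP or DMSO were then pinned in and fluorescence followed kinetically (480/540 nm).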
A short description of assay [5]: p53 small molecule agonists, cell-based qHTS assay with human liver microsomes (AID 1963577).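 Also: p53 response element beta-lactamase reporter cells with liver microsomes plus NADPH.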 In short, it runs like this: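 HLM-supplemented p53RE-bla reporter assay: 16 h compound exposure at 37 C, microsomes and NADPH each 0.5 mg/mL final, read by fluorescence intensity.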
Assay [6] is described as follows: p53 small molecule agonists, cell-based qHTS assay with rat liver microsomes (AID 1963578). A digest of the protocol: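 Quantitative HTS of the Tox21 10K library: p53RE-bla cells, rat liver microsomes plus NADPH at 0.5 mg/mL final each, 16 h at 37 C, beta-lactamase fluorescence detection.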
A short description of assay [7]: p53 small molecule agonists, cell-based qHTS assay with human liver microsomes: qHTS cell viability counter screen (AID 1963579). Also: nearly all actives have a fitted effect of over 45% in size. In short, it runs like this: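 Viability of p53RE-bla cells is measured as CellTiter-Glo luminescence following a 16 h, 37 C incubation with compound, liver microsomes from human donors and NADPH.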
Assay [8] in a line: p53 small molecule agonists, cell-based qHTS assay with rat liver microsomes: qHTS cell viability counter screen (AID 1963580). Also: nearly all actives have a fitted effect of over 45% in size. In short, it runs like this:
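Cytotoxicity counter screen: intracellular ATP measured by CellTiter-Glo luminescence in the same wells as the beta-lactamase reporter read, on HCT-116 p53RE-bla cells exposed 16 h at 37 C to compounds with rat liver microsomes and NADPH, each 0.5 mg/mL final.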

The nature of assay [9]: p53 small molecule agonists, cell-based qHTS assay: qHTS cell viability counter screen (AID 1963581). Also: nearly all actives have a fitted effect of over 45% in size. A digest of the protocol:
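qHTS counter screen: 16 h compound exposure at 37 C of p53RE-bla HCT-116 cells (4,000 per well, seeded 5 h prior), cell viability by ATP luminescence.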

Assay [10] is described as follows: p53 small molecule agonists, cell-based qHTS assay (AID 1963582; active = well fitted activation curve with a large enough effect in the signal ratio in the repeat runs, not every such curve was filed as active; the % refers to the signal ratio). A digest of the protocol: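 Measured: fluorescence from cleaved LiveBLAzer substrate. System: p53RE-bla cells, 16 h compound treatment at 37 C, 2 h substrate step at room temperature.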
The target of assay [11] is 5-hydroxytryptamine receptor 2A (Homo sapiens) (UniProt P28223). Nature of the assay: 5-hydroxytryptamine receptor 2A (HTR2A) small molecule antagonists, cell-based qHTS assay (AID 1963586). Also: nearly all actives have a fitted effect of over 45% in size. A digest of the protocol:
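CHO cells stably expressing human HTR2A were plated for 18 h at 37 C, then loaded with calcium dye for 1 h. Compounds were preincubated 5 min at room temperature before DOI (4 nM solution) was added. Kinetic fluorescence was read for 3 min.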

The target is the same in assay [12]. The assay can be described thus: 5-hydroxytryptamine receptor 2A (HTR2A) small molecule agonists, cell-based qHTS assay (AID 1963587). Also: nearly all actives have a fitted effect of over 30% in size. A digest of the protocol: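 CHO cells stably expressing human HTR2A, plated 18 h, loaded with calcium dye 1 h at 37 C. Agonist mode: compounds added and intracellular calcium fluorescence recorded kinetically for 2 min at 1 sec intervals.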

Assay [13] deals with Muscarinic acetylcholine receptor M1 (Homo sapiens) (UniProt P11229). The assay can be described thus: Cholinergic receptor muscarinic 1 (CHRM1) small molecule agonists, cell-based qHTS assay (AID 1963589). Also: nearly all actives have a fitted effect of over 35% in size. In short, it runs like this:
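Kinetic fluorescence (1 s intervals) of calcium-sensitive dye in human M1 CHO cells after compound addition; cells pre-incubated 18 h at 37 C/5% CO2 and dye-loaded 1 h.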

Assay [14] can be described thus: cAMP Responsive Elements (CRE) small molecule agonists, cell-based qHTS assay (AID 1963590). In short, it runs like this:
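Test agents in DMSO were incubated 3 h at 37 C/5% CO2 with CRE-bla HEK 293T cells seeded 18 h earlier; LiveBLAzer B/G FRET substrate was added and read after 2 h at room temperature.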

Assay [15] is described as follows: cAMP Responsive Elements (CRE) small molecule antagonists, cell-based qHTS assay (AID 1963591; active = well fitted inhibition curve with a large enough effect in the signal ratio in the repeat runs, not every such curve was filed as active; the % refers to the signal ratio). In short, it runs like this: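 Reporter line CRE-bla HEK 293T in dialyzed-FBS DMEM; cells preincubated 18 h, treated 3 h with compound plus NKH477 (0.25 uM final); LiveBLAzer FRET, 2 h RT.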
Assay [16] has as its target Beta-2 adrenergic receptor (Homo sapiens) (UniProt P07550). Nature of the assay: Adrenergic beta2 receptor (ADRB2) small molecule antagonists, cell-based qHTS assay (AID 1963592). Also: series mostly up to about 92 µM; nearly all actives have a fitted effect of over 50% in size. A digest of the protocol: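 Assay format: CHO-ADRB2 cells, 18-20hr seeding at 37C/5% CO2, then compound plus 1nM isoproterenol agonist mix for 0.5hr RT. Homogeneous time-resolved fluorescence cAMP detection after 1hr, expressed as 665/615 nm ratio.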

Assay [17] has as its target D(2) dopamine receptor (Homo sapiens) (UniProt P14416). Nature of the assay: Dopamine D2 receptor (DRD2) small molecule agonists, cell-based qHTS assay (AID 1963594). Also: nearly all actives have a fitted effect of over 35% in size. A digest of the protocol: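 HEK293 cells stably expressing human DRD2, pre-treated with PDE inhibitor Ro20-1724 (0.1 mM final) and compound 10 min at room temperature, then stimulated with NKH477 (200nM […]) for 30 min. cAMP read by HTRF (665/620 nm).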

The target is the same in assay [18]. Nature of the assay: Dopamine D2 receptor (DRD2) small molecule antagonists, cell-based qHTS assay (AID 1963595; active = well fitted inhibition curve with a large enough effect in the signal ratio in the repeat runs, with a control signal flat; the % refers to the signal ratio). A digest of the protocol:
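Antagonist mode in DRD2-HEK293 cells: after compound addition with 0.1 mM Ro20-1724, cells received quinpirole (12 nM) and NKH477 (200 nM) for 30 min at room temperature; HTRF cAMP read after 1 h detection.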

Assay [19] addresses Muscarinic acetylcholine receptor M1 (Homo sapiens) (UniProt P11229). Nature of the assay: Cholinergic receptor muscarinic 1 (CHRM1) small molecule antagonists, cell-based qHTS assay (AID 1963588). Also: nearly all actives have a fitted effect of over 40% in size. A digest of the protocol: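 Compounds were tested at 15 concentrations in three independent runs. Dye-loaded CHRM1-CHO cells were exposed 5 min at room temperature before stimulation by acetylcholine added at 50nM. Intracellular calcium was read kinetically on FDSS for 3 min.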

Assay [20] deals with Beta-2 adrenergic receptor (Homo sapiens) (UniProt P07550). The assay can be described thus: Adrenergic beta2 receptor (ADRB2) small molecule agonists, cell-based qHTS assay (AID 1963593).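 Also: CHO cells stably overexpressing human ADRB2.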 In short, it runs like this:
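CHO cells stably over-expressing ADRB2 were plated overnight at 37C, then dosed with compounds plus a stimulation mix containing 100uM IBMX and 25uM Ro-20-1724 for 0.5hr at room temperature. cAMP was measured by HTRF competition, 1hr.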

Chain of D(2) dopamine receptor (Homo sapiens) (P14416 whole entry, looked up): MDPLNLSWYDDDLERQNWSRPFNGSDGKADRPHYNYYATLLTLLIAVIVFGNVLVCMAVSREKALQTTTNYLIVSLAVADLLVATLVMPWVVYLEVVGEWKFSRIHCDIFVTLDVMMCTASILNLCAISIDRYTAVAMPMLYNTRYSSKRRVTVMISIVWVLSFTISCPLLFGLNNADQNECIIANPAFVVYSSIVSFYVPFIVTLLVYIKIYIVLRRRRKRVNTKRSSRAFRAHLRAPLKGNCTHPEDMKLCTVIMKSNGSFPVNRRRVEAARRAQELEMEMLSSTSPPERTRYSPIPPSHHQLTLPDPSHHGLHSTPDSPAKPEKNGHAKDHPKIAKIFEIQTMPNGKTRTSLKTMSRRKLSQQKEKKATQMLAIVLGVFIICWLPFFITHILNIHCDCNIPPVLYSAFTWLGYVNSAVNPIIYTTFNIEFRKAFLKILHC
Chain of Gonadotropin-releasing hormone receptor (Homo sapiens) (P30968 whole entry, looked up): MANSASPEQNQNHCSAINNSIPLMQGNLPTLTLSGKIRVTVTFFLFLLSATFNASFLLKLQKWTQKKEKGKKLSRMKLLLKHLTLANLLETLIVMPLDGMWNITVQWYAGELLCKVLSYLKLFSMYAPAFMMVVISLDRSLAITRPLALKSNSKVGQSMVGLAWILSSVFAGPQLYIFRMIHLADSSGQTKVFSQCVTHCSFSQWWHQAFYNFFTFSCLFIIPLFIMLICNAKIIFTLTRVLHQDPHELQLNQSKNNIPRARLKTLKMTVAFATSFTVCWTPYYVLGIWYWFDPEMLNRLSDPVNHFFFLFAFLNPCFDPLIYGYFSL
Chain of 5-hydroxytryptamine receptor 2A (Homo sapiens) (P28223 whole entry, looked up): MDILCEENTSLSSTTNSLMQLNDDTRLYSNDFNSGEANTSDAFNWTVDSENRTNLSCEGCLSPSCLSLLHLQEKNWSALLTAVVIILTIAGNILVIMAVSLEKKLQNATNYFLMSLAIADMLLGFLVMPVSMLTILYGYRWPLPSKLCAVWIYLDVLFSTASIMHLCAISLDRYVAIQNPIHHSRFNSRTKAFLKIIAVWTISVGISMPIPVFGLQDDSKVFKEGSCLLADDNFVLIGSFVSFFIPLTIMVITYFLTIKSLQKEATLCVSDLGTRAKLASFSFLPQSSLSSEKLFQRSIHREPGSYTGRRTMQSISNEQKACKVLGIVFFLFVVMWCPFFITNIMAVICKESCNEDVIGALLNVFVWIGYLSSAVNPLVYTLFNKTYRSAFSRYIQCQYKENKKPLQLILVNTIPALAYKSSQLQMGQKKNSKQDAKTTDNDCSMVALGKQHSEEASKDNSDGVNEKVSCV
Chain of Muscarinic acetylcholine receptor M1 (Homo sapiens) (P11229 whole entry, looked up): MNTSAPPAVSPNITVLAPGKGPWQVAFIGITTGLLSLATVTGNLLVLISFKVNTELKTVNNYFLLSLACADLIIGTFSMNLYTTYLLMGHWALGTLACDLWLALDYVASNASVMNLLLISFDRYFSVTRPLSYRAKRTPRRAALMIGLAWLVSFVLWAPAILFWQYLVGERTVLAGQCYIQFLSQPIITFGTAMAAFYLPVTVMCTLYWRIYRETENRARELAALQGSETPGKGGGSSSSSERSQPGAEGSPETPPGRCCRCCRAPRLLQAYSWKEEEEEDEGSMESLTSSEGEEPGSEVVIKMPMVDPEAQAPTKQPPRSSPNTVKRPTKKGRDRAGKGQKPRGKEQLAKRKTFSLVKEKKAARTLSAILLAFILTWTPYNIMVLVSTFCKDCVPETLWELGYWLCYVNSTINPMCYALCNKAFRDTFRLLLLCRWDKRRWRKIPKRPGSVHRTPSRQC
Chain of Beta-2 adrenergic receptor (Homo sapiens) (P07550 whole entry, looked up): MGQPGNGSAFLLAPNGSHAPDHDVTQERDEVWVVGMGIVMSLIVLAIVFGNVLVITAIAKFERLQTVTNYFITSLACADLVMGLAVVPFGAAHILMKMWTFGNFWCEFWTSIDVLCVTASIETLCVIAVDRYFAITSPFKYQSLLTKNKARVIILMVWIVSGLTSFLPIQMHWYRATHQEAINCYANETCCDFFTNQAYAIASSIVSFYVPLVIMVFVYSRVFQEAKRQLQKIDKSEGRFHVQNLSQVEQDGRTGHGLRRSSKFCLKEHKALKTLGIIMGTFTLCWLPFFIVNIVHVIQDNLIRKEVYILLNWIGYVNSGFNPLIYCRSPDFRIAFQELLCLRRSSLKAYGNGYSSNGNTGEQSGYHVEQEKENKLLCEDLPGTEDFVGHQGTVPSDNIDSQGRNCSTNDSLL

Regarding `CC(C)C1CCC(O)CC1` (centres undefined), the Potency entry in assay [1], in assay [2], in assay [3], in [4], in assay [5] and in assay [6] was “inactive” in each case. Also, the Potency result in assay [7], in assay [8], in [9], in assay [10], in assay [11] and in assay [12] was “inactive” in each case. Besides, the Potency result in assay [13], in [14], in [15], in assay [16], in assay [17] and in assay [18] was “inactive” in each case.
Take `Cc1cccc2c1ccc1ccccc12`: the Potency entry in assay [1], in assay [2], in [3], in assay [4], in [5] and in [6] was “inactive” throughout. For the same molecule, the Potency entry in [7], in assay [8], in assay [9], in assay [10], in assay [11] and in assay [12] was “inactive” throughout. Further, the Potency result in [19], in assay [14], in assay [15], in [16] and in [17] was “inactive” each time.
For `COCCCOc1cc(C[C@@H](C[C@H](N)[C@@H](O)C[C@H](C(=O)NCC(C)(C)C(N)=O)C(C)C)C(C)C)ccc1OC`, the Potency entry in [1], in assay [2], in [3], in assay [4], in assay [5] and in assay [6] was “inactive” throughout. Further, the Potency result in assay [7], in assay [8], in [9], in [10], in assay [11] and in assay [12] was “inactive” throughout. In addition, the Potency result in assay [19], in assay [13], in [14], in assay [15], in [16] and in [20] was “inactive” throughout. Moreover, the Potency entry in assay [17] and in assay [18] was “inactive” throughout.
Regarding `CC1CCCC(=O)C1=O` (centres undefined), the Potency result in assay [1], in assay [2], in assay [3], in assay [4], in assay [5] and in assay [6] was “inactive” throughout. Moreover, the Potency result in assay [7], in assay [8], in assay [9], in [10], in assay [11] and in [12] was “inactive” in each case. The Potency entry in [19], in assay [13], in assay [14], in [16], in [20] and in assay [17] was “inactive” each time.
Turning to `C=C(C)C(=O)OCCC(C)OC(=O)C(=C)C` (centres undefined), the Potency entry in assay [1], in [2], in assay [3], in [4], in assay [5] and in assay [6] was “inactive” in each case. The Potency result in assay [7], in [8], in assay [9], in [10], in assay [11] and in [12] was “inactive” throughout. The Potency entry in assay [19], in assay [13], in assay [15], in [16], in assay [20] and in [17] was “inactive” in each case. For the same molecule, the Potency result in [18] is “inactive”.
For `NC(=Nc1ccccc1)Nc1ccccc1`, the Potency entry in assay [1], in assay [6], in assay [7], in assay [8], in assay [10] and in [14] was “inactive” throughout. The Potency entry in assay [15], in assay [16], in assay [17] and in assay [18] was “inactive” in each case. Further, the Potency in assay [2] was 19.3 µM (active) and inactive; in [3], 5.49 µM (active) and 15.1 µM (active); in assay [4] it was 15.5 µM (active).
As to `Cc1cccc(Nc2ccccc2C(=O)O)c1C`, the Potency entry in assay [1], in assay [2], in assay [3], in assay [4], in assay [7] and in assay [8] was “inactive” in each case. Also, the Potency entry in [9], in [16], in [20], in assay [17] and in assay [18] was “inactive” in each case.
Consider `N[C@H]1C(O)O[C@H](CO)[C@@H](O)[C@@H]1O` (some centres undefined), for which the Potency result in assay [1], in assay [2], in assay [3], in assay [4], in assay [5] and in assay [6] was “inactive” each time. The Potency entry in [7], in assay [8], in assay [9], in [10], in assay [12] and in assay [19] was “inactive” each time. Moreover, the Potency result in [13], in assay [14], in [15], in [16], in assay [20] and in assay [18] was “inactive” in each case.
